The results in this text go back to PMC12670160, “A drug-repurposing screen of FDA- and EMA-approved drugs identifies two NF-κB inhibitors active against eumycetoma” (Journal of Antimicrobial Chemotherapy, 2025).

Molecules are shown by their SMILES. Structures can show the parent of a compound that is named as a salt. Screen size: about 5,300 compounds; about 130 (2.5%) showed an effect of 50% or more. The entries come from a sample that favours strong results as a whole.

For this test, the system named is M. mycetomatis strain mm55. To be noted: primary screen, metabolic activity vs growth control; 96 h, 2 µM; inhibitor.
With `N=C(N)c1ccc(-c2ccc(-c3ccc(C(=N)N)cc3)o2)cc1` [ONC0003070, furamidine], the “% viability” value is given as 108.4%.

Take `C[C@@H](c1ncncc1F)[C@](O)(Cn1cncn1)c1ccc(F)cc1F` [Voriconazole]: the “% viability” value is 2.12%.

On to `Fc1ccc(-c2nc(-c3c(F)cccc3F)[nH]c2-c2ccncc2)cc1` [ONC0000887, ta01], for which the “% viability” value was 46.48%.

As to `[N-]=[N+]=N[C@]1(CO)O[C@@H](n2ccc(N)nc2=O)[C@@H](O)[C@@H]1O` [ONC0000950, ro9187], the “% viability” value was determined as 66.7%.

With `CC(=O)N[C@@H](CSSC[C@H](NC(C)=O)C(=O)O)C(=O)O` [ONC0002807, nnü¾Œ“ ¼ü¾˜³ ¼diacetyllcystine], the “% viability” value is recorded as 85.92%.

`O=C(O)Cc1ccc2c(c1)C(=O)c1ccccc1CO2` [ONC0003681, isoxepac]: the “% viability” value is listed as 47.44%.

On to `CC1(C)S[C@@H]2C(N3C(=O)[C@@H](c4ccccc4)NC3(C)C)C(=O)N2[C@H]1C(=O)O` (stereo partly drawn) [ONC0000520, hetacillin potassium], for which the “% viability” value is given as 62.89%.

Consider `CCN(CC)C(=O)N[C@H]1CC2c3cccc4[nH]cc(c34)CC2N(C)C1` (stereo partly drawn) [ONC0002019, terguride], for which the “% viability” value is recorded as 81.88%.

Regarding `Oc1ccc(C2(c3ccccc3F)CCC(F)(F)CC2)cc1` [ONC0000174, ac186], the “% viability” value stood at 93.25%.

As to `CCOc1ccc2nc(SCCN3CCOCC3)[nH]c2c1` [ONC0001849, fabomotizole hydrochloride], the “% viability” value worked out at 108.3%.

Regarding `Cc1ccc(NC(=O)c2ccc(CN3CCC(N(C)C)C3)c(C(F)(F)F)c2)cc1Nc1ncc(-c2cncnc2)cn1` (stereo not drawn) [ONC0004625, bafetinib inno406], the “% viability” value is on record as 85.25%.

In the case of `CC1(C)[C@@H]2C[C@@H](O)[C@@](C)(O)[C@H]1C2` [ONC0002949, 266trimethylbicyclo311heptane23diol], the “% viability” value is 64.26%.

Turning to `C/C(=N\NC(=S)N1CCC1)c1ccccn1` [nsc319726], the “% viability” value came to 6.057%.

Turning to `C[n+]1cccc(C(=O)O)c1` [ONC0003448, trigonellinehcl], the “% viability” value came to 47.48%.

For the compound `CC(C)(C)NC(=O)N[C@H](C(=O)N1C[C@H]2[C@@H]([C@H]1C(=O)NC(CC1CCC1)C(=O)C(N)=O)C2(C)C)C(C)(C)C` (stereo partly drawn) [ONC0001071, boceprevir], the “% viability” value turned out to be 43.8%.

Take `C[C@H](N)[C@H](O)c1cccc(O)c1` [ONC0003110, metaraminol bitartrate]: the “% viability” value came to 76.38%.

Consider `CC(C)(C)c1ccc(-c2nc3c(N4CCN(Cc5ccc6nccnc6c5)CC4)cccc3[nH]2)cc1` [ONC0001828, way207024], for which the “% viability” value came to 97.56%.

Take `Cc1cccn2c(=O)c(/C=C(\C#N)c3nc4ccccc4s3)c(Oc3ccc(F)cc3)nc12` [ONC0003502, ccg63808]: the “% viability” value came out at 42.44%.

As for `NC(N)=Nc1nc(CSCCC(N)=NS(N)(=O)=O)cs1` [ONC0003248, famotidine], the “% viability” value worked out at 89.34%.

For the compound `[2H]C([2H])([2H])C(=O)Nc1c(I)c(C(=O)O)c(I)c(C(=O)NC)c1I` [ONC0002149, iothalamic acidd3], the “% viability” value was determined as 66.44%.

For the compound `Nc1ccc(O)c(C(=O)O)c1` [ONC0002803, mesalamine lialda], the “% viability” value amounted to 82.25%.

In the case of `CN1C/C=C/CCOc2cccc(c2)-c2ccnc(n2)Nc2cccc(c2)C1` [ONC0001026, sb1317], the “% viability” value turned out to be 86.64%.

Regarding `C/C(O)=C(\C#N)C(=O)Nc1ccc(C(F)(F)F)cc1` [ONC0000878, teriflunomide], the “% viability” value is recorded as 64.9%.

In the case of `CCOC(=O)Nc1c[n+](N2CCOCC2)no1` [ONC0000636, molsidomine], the “% viability” value is on record as 75.33%.

On to `C[C@H](NC(=O)C(C)(C)Oc1ccc(C(F)(F)F)cn1)[C@@H](Cc1ccc(Cl)cc1)c1cccc(C#N)c1` [ONC0002066, taranabant], for which the “% viability” value amounted to 72.16%.

In the case of `NC(C(=O)O)c1ccc(C(=O)O)c(O)c1` (stereo not drawn) [ONC0002596, 4carboxy3hydroxyphenylglyciners], the “% viability” value amounted to 58.45%.

In the case of `NCCNc1ccc(NCCN)c2c1C(=O)c1ccncc1C2=O.O=C(O)/C=C\C(=O)O.O=C(O)/C=C\C(=O)O` [ONC0000916, pixantrone dimaleate], the “% viability” value amounted to 85.22%.

For `O=C(O)Cc1ccc(CCNS(=O)(=O)c2ccc(Cl)cc2)cc1` [ONC0002194, daltroban], the “% viability” value is 74.66%.

Take `C[C@@H](NCCc1ccc(O)cc1)[C@@H](O)c1ccc(O)cc1` (racemic) [ONC0000689, ritodrine hydrochloride]: the “% viability” value turned out to be 122.8%.

For `[2H]C([2H])([2H])C(O)(CCO[C@@H](C)[C@H]1CC[C@H]2/C(=C/C=C3/C[C@@H](O)C[C@H](O)C3=C)CCC[C@]12C)C([2H])([2H])[2H]` [ONC0001868, maxacalcitol], the “% viability” value was 112.3%.

Regarding `N[C@H](CSC(c1ccccc1)(c1ccccc1)c1ccccc1)C(=O)O` [ONC0001742, strityllcysteine], the “% viability” value was found to be 48.39%.

As to `Cl.O=C(c1ccc(-c2ccc(Cl)cc2)o1)N(Cc1ccccn1)c1ccc(N2CCNCC2)cc1` [ONC0002178, mk2in1 hydrochloride], the “% viability” value came to 65.24%.

Turning to `CC(C)n1c(/C=C/[C@@H](O)C[C@@H](O)CC(=O)O)c(-c2ccc(F)cc2)c2ccccc21` (racemic) [ONC0004817, fluvastatin sodium lescol], the “% viability” value amounted to 110.8%.

In the case of `OC(Cn1cncn1)(Cn1cncn1)c1ccc(F)cc1F` [ONC0005572, fluconazole], the “% viability” value is recorded as 73.77%.

As for `O=C1c2ccccc2-n2c1nc1ccccc1c2=O` [ONC0003517, tryptanthrin], the “% viability” value was 43.27%.

Regarding `CC(=O)Nc1ccccc1` [ONC0000688, acetanilide], the “% viability” value was 114.7%.

Consider `O=C(O)C=C1NN(Cc2nc3cc(C(F)(F)F)ccc3s2)C(=O)c2ccccc21` [ONC0005526, zopolrestat], for which the “% viability” value was found to be 123.5%.

`CN(C)c1ccc(-c2nc3c(N4CCN(CC(=O)Nc5nccs5)CC4)c(Cl)cnc3[nH]2)cc1` [ONC0004963, cct129202]: the “% viability” value was determined as 95.03%.

Regarding `COC(=O)Nc1nc2ccc([S+]([O-])c3ccccc3)cc2[nH]1` (stereo not drawn) [ONC0004180, oxfendazole], the “% viability” value is given as 72.44%.

In the case of `CC(=O)[C@@]12OC(C)(c3ccccc3)O[C@@H]1C[C@H]1[C@@H]3CCC4=CC(=O)CC[C@]4(C)[C@H]3CC[C@@]12C` (stereo partly drawn) [ONC0002369, algestoneacetophenide], the “% viability” value stood at 99.76%.

In the case of `Nc1ccc(C(=O)O)c(O)c1` [ONC0003334, aminosalicylate sodium], the “% viability” value came to 35.29%.

For `N[C@H](Cc1ccccc1)C(=O)O` [ONC0002457, dphenylalanine], the “% viability” value is 101.3%.

`O=C(Nc1cnccc1Cl)N1CCN(Cc2ccc3c(c2)OC(F)(F)O3)CC1` [ONC0001299, jnj42165279]: the “% viability” value turned out to be 60.28%.

Take `O=C(Nc1nc(-c2cc(Cl)cs2)c(N2CCN(C3CCCCC3)CC2)s1)c1cnc(N2CCC(C(=O)O)CC2)c(Cl)c1` [ONC0002265, avatrombopag]: the “% viability” value came out at 50.97%.

In the case of `COc1cc2c(c(OC)c1OC)-c1c(cc3c(c1OC)OCO3)C[C@H](C)[C@@H](C)C2` [ONC0005204, schisandrin b], the “% viability” value was found to be 87.3%.

For the compound `CC(=O)O[C@]1(C(C)=O)CCC2C3C[C@H](C)C4=CC(=O)CC[C@]4(C)C3CC[C@@]21C` (stereo partly drawn) [ONC0000456, medroxyprogesterone acetate], the “% viability” value was found to be 83.76%.

On to `COc1cc(N)c(Cl)cc1C(=O)N[C@@H]1CCN(CCCOc2ccc(F)cc2)C[C@@H]1OC` (racemic) [ONC0002671, cisapride], for which the “% viability” value turned out to be 79.76%.

With `CCOC(=O)NNc1ccc(N(CC)CC(C)O)nn1` (stereo not drawn) [ONC0001944, cadralazine], the “% viability” value was 72.29%.

On to `Cn1c(Nc2ccc(C(F)(F)F)cc2)nc2cc(Oc3ccnc(-c4ncc(C(F)(F)F)[nH]4)c3)ccc21` [ONC0005005, raf265 chir265], for which the “% viability” value is on record as 41.37%.

With `COc1cc2c(Nc3ccc(Br)cc3F)ncnc2cc1OCC1CCN(C)CC1` [ONC0004515, vandetanib zd6474], the “% viability” value was 76.73%.

With `N#CC(c1ccccc1)(c1ccccc1)c1ccccc1Cl` [ONC0000177, tram39], the “% viability” value is given as 89.73%.

In the case of `C[S+]([O-])CCCCN=C=S` (stereo not drawn) [ONC0003262, sulforaphane], the “% viability” value turned out to be 49.62%.

Take `N#Cc1cn([C@@H]2O[C@H](CO)[C@@H](O)[C@H]2O)c2ncnc(N)c12` [ONC0003230, toyocamycin]: the “% viability” value is reported as 99.22%.

Regarding `C#C[C@]1(OC(=O)CCCCCC)CC[C@H]2[C@@H]3CCC4=CC(=O)CC[C@@H]4[C@H]3CC[C@@]21C` [ONC0000267, norethisterone enanthate], the “% viability” value is on record as 63.38%.

`CCOc1cc(C(C)(C)C)ccc1C1=NC(C)(c2ccc(Cl)cc2)C(C)(c2ccc(Cl)cc2)N1C(=O)N1CCN(CCCS(C)(=O)=O)CC1` (stereo not drawn) [ONC0004446, rg7112 ro5045337]: the “% viability” value is listed as 112.9%.

As for `c1cc(Nc2cc(C3CC3)[nH]n2)nc(Nc2ccc3[nH]cnc3c2)n1` [ONC0003009, apy29], the “% viability” value amounted to 67.52%.

For the compound `O=C1c2ccccc2-c2c(NCCc3ccccc3)c(=O)[nH]c3cccc1c23` [ONC0001816, brd7389], the “% viability” value came to 84.69%.
